# Like-named read-outs stand apart in the source and are kept apart here.
# Assays:
# Design in all cases: species or system human, MV4-11 + K-562 + COLO205 + SK-N-BE2 + OVCAR-8
# [1] = system: ACOX1; settings: read-out: apparent Kd, n = 1
# [2] = system: RIPK2; settings: read-out: apparent Kd, n = 1
# [3] = system: GAK; settings: read-out: apparent Kd, compound concentrations: 100 nM and 1000 nM (sheet 'Samples'), n = 1
# [4] = system: CLK1; settings: read-out: apparent Kd; compound concentrations:100 nM and 1000 nM (sheet 'Samples'); n = 1
# [5] = system: CSNK2A2; settings: read-out: apparent Kd; compound concentrations:100 nM and 1000 nM (sheet 'Samples'); n = 1
# [6] = system: HCK; settings: read-out: apparent Kd, n = 1
# [7] = compound concentrations:100 nM and 1000 nM (sheet 'Samples')
compound,measurement,setting,value
COc1cccc(C2=C(c3cn(C)c4c(C)cccc34)C(=O)NC2=O)c1 [RO3301012-000],potency estimated from few doses,"[1]; compound concentrations: 100 nM and 1000 nM (sheet 'Samples'), CATDS: 0.48882093351054501",97.9 nM
same,potency estimated from few doses,"[2]; compound concentrations: 100 nM and 1000 nM (sheet 'Samples'), CATDS: 0.14252909212912099",770 nM
Cl.Fc1cccc(COc2ccc(Nc3ncnc4cc(-c5ccc[nH]5)sc34)cc2Cl)c1 [GW693881A],potency estimated from few doses,"[1]; compound concentrations: 100 nM and 1000 nM (sheet 'Samples'), CATDS: 0.17026663208719101",1170 nM
Cn1cc(C2=C(c3cn(CCCCCO)c4ccccc34)C(=O)NC2=O)c2ccccc21 [RO0318053-000],potency estimated from few doses,"[1]; compound concentrations: 100 nM and 1000 nM (sheet 'Samples'), CATDS: 0.35843240047959801",34.1 nM
COc1ccc(S(=O)(=O)NC2CCN(c3cc(C)nc(Nc4cccc(C#N)c4)n3)CC2)cc1.O=C(O)C(F)(F)F [GSK1653539A],potency estimated from few doses,"[1]; compound concentrations: 100 nM and 1000 nM (sheet 'Samples'), CATDS: 0.290276615306997",1770 nM
O=C1Nc2ccc(F)cc2/C1=C/c1ccc[nH]1 [RO0272148-000],potency estimated from few doses,"[1]; compound concentrations: 100 nM and 1000 nM (sheet 'Samples'), CATDS: 0.35170736518262402",1160 nM
COc1ccccc1C(=O)c1cnc(NC2CCN(S(C)(=O)=O)CC2)nc1N [RO4514610-000],potency estimated from few doses,[1]; [7],2190 nM
Cc1[nH]nc2c1N=C(c1ccccc1Cl)c1cc([N+](=O)[O-])ccc1N2 [RO0274406-000],potency estimated from few doses,"[1]; compound concentrations: 100 nM and 1000 nM (sheet 'Samples'), CATDS: 6.8791722684654694E-2",1400 nM
COc1cc(N2CCN(C(C)C)CC2)ccc1Nc1nc(Nc2cccc(F)c2C(=O)O)c2cc[nH]c2n1 [GSK1819799A],potency estimated from few doses,[3]; CATDS: 9.1160563566663896E-2,352 nM
Cc1ccc(C(=O)NC2CC2)cc1-c1ccc2[nH]ncc2c1 [GW820759X],potency estimated from few doses,"[1]; compound concentrations: 100 nM and 1000 nM (sheet 'Samples'), CATDS: 0.303559006930335",1410 nM
Cl.Oc1ccc2ncnc(Nc3ccc(OCc4ccccc4)cc3)c2c1 [GI262866A],potency estimated from few doses,[1]; [7],830 nM
same,potency estimated from few doses,[2]; [7],923 nM
Cc1ccc(CC(=O)N2CCc3cc(-c4cn(C)c5ncnc(N)c45)ccc32)cc1 [GSK2634758A],potency estimated from few doses,"[1]; compound concentrations: 100 nM and 1000 nM (sheet 'Samples'), CATDS: 0.17317335895949701",1310 nM
COc1cc2ncn(-c3cc(OCc4sccc4Cl)c(C(N)=O)s3)c2cc1OC [GSK448459A],potency estimated from few doses,[1]; [7],1270 nM
CCCCCNC(=O)[C@@H]1CCCN2C(=O)CC[C@H](NC(=O)[C@H](Cc3ccc(OP(=O)(O)O)cc3)NC(C)=O)C(=O)N12 [RO0324694-000],potency estimated from few doses,[1]; [7],1640 nM
Cn1cc(C2=C(c3ccccc3[N+](=O)[O-])C(=O)NC2=O)c2ccccc21 [RO0317753-000],potency estimated from few doses,"[1]; compound concentrations: 100 nM and 1000 nM (sheet 'Samples'), CATDS: 8.6924247533373397E-2",891 nM
COc1ccc(C2=NC(c3ccc(Cl)cc3F)C(C(=O)Nc3ccc4[nH]ncc4c3)=C(C)N2)cn1.O=C(O)C(F)(F)F (stereo not shown) [GSK534913A],potency estimated from few doses,[1]; [7],1050 nM
Cc1ccc(NC(=O)c2ccc(Cl)cc2)cc1-c1ccc(C(=O)Nc2ccncc2)cc1 [GSK1398467A],potency estimated from few doses,"[1]; compound concentrations: 100 nM and 1000 nM (sheet 'Samples'), CATDS: 0.25978974702241497",761 nM
Cn1cc(C2=C(c3cn(CCCN/C(N)=N/[N+](=O)[O-])c4ccccc34)C(=O)NC2=O)c2ccccc21 [RO0318161-000],potency estimated from few doses,"[1]; compound concentrations: 100 nM and 1000 nM (sheet 'Samples'), CATDS: 0.32839321732103",1100 nM
COc1cc(F)c(F)c(F)c1C(=O)c1cnc(NC2CCN(S(C)(=O)=O)CC2)nc1N [RO4600703-000],potency estimated from few doses,[1]; [7],1010 nM
same,potency estimated from few doses,[4],729 nM
CCS(=O)(=O)c1ccc(OC)c(Nc2ncc(-c3cccc(F)c3)o2)c1 [GW621970X_KCGS],potency estimated from few doses,[5],2010 nM
CC(=O)Nc1ccc2c(C3=C(c4cn(C)c5ccccc45)C(=O)NC3=O)cn(C)c2c1 [RO0317596-000],potency estimated from few doses,"[1]; compound concentrations: 100 nM and 1000 nM (sheet 'Samples'), CATDS: 0.20475693554228799",453 nM
CCCN1CCC(Oc2cc(Nc3nc(Nc4cccc(F)c4C(N)=O)c4cc[nH]c4n3)c(OC)cc2Cl)CC1 [GSK1713088A],potency estimated from few doses,"[1]; compound concentrations: 100 nM and 1000 nM (sheet 'Samples'), CATDS: 0.172971631917821",2220 nM
COc1ccc(C2=C(Nc3cccc(O)c3)C(=O)NC2=O)cc1 [SB-390766],potency estimated from few doses,[1]; [7],861 nM
Clc1ccc(-c2nn3ncccc3c2-c2ccnc(Nc3ccccc3)n2)cc1 [GW829055X],potency estimated from few doses,"[6]; compound concentrations: 100 nM and 1000 nM (sheet 'Samples'), CATDS: 3.5992477058575501E-2",1500 nM
NC(=O)c1sc(-n2cnc3ccc(C(F)(F)F)cc32)cc1OCc1ccccc1Br [GW853606X],potency estimated from few doses,[1]; [7],2200 nM
NC(=O)c1cccnc1COc1cc(-c2ccc(N3CCOCC3)nc2)cc2ncccc12 [BI01125081],potency estimated from few doses,[6]; [7],1350 nM
Cn1cc(C2=C(c3cccc([N+](=O)[O-])c3)C(=O)NC2=O)c2ccccc21 [RO0317474-000],potency estimated from few doses,"[1]; compound concentrations: 100 nM and 1000 nM (sheet 'Samples'), CATDS: 0.177541909552099",937 nM
COc1ccc(-c2nn3ncccc3c2-c2ccnc(Nc3ccc4c(c3)OCCO4)n2)cc1 [GW827106X],potency estimated from few doses,"[1]; compound concentrations: 100 nM and 1000 nM (sheet 'Samples'), CATDS: 4.5987124512604401E-2",1840 nM
same,potency estimated from few doses,[3]; CATDS: 6.3505143893273594E-2,888 nM
